Screening data deposited in PubChem by several laboratories.
FAS TE block: inhibitors of human fatty acid synthase thioesterase domain. P49327. recombinant FAS-TE, OMFH fluorogenic substrate, fluorescence endpoint. inhibition, % at 15 µM. 360,000 tested, 0.67% active;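 active = compounds whose normalised, plate-corrected inhibition of enzyme fluorescence in the single-dose primary screen is 50% or more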;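 also: 0% = DMSO with enzyme and 100% = substrate without enzyme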
Calpain2 inh: inhibitors of pig calpain II. purified calpain II, fluorogenic peptide substrate, 30 min. AID 1236. inhibition, % at 16 µM. 220,000 tested, 0.37% active;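 active = inhibition above about 50%, limit read from the data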
aDG glyco act: increases alpha dystroglycan glycosylation; AID 624168; Pro5-aDG cells, alpha-DG glycosylation AlphaScreen (IIH6); 0% Pro5, 100% B10-LARGE cell signal; activation, % at 10 µM; 360,000 tested, 0.22% active;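 active = activation of at least 8% versus controls, or a plate z-score of at least 8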;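 also: Pro5 are CHO cells carrying HIG-tagged alpha-DG that lacks glycosylation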
TAG inh: inhibitors of triacylglycerol accumulation. H9c2 cells, Nile Red lipid (TAG) fluorescence; cells loaded with 200 µM oleic acid. inhibition, % at 12.5 µM. 230,000 tested, 0.66% active. AID 651582;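 active = pattern-corrected inhibition of lipid staining of at least 50% with the nuclear-stain viability signal not falling by more than 50%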;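 also: 0% = DMSO wells and 100% = triacsin C control wells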
H9c2 protect: modulators protecting cardiomyocytes from myocardial damage; H9c2 cardiomyocytes, H2O2 injury protection, ATPLite, 2 h; protection from H2O2 cell death, % at 20 µM; 360,000 tested, 0.63% active;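 active = compounds giving at least 50% protection of heart cells from peroxide-induced death in the single-dose screen, raw or plate-pattern-corrected value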;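 also: 0% = DMSO wells with peroxide and 100% = DMSO wells without peroxide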
beta cell repl: MIN6 beta-cell proliferation induction; AID 2380; proliferation, % at 10 µM; MIN6 cells proliferation, ATPlite luminescence, 48 h; cells starved in 0.2% serum; 100% = growth in 10% serum; 330,000 tested, 0.29% active;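 active = compounds whose signal lies at least 3.5 SD above the mean of all wells on their plate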;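 also: 0% = DMSO-treated cells in low-serum medium and 100% = 10% serum control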
Active calls of the source: *; · = no result shown. Only some compounds are listed: those with a hit (about 2.3% of all), similar ones and a draw of the others.

SMILES	FAS TE block	Calpain2 inh	aDG glyco act	TAG inh	H9c2 protect	beta cell repl
COc1ccc(/C=C/C(=O)NC(=S)NNC(=O)c2cnccn2)cc1	0.3	-31.3	-0.1	12.9	40.9	-1.9
O=C(Cc1ccc(S(=O)(=O)N2CCOCC2)s1)N1CCN(S(=O)(=O)c2cccc([N+](=O)[O-])c2)CC1	37.4	·	0.7	-5.8	-1.5	-2.6
Cc1cccn2c(=O)c(/C=C(\C#N)S(=O)(=O)c3ccccc3)c(N3CCN(C)CC3)nc12	7.4	4.5	0.2	2.7	11.7	0.1
CC(=O)Nc1ccc(SC[C@H](c2ccccc2)N2CCN(CCc3ccccc3)CCC2=O)cc1	·	-30.1	·	·	·	-5.5
Cc1cc(C)c(NC(=O)COC(=O)Cc2ccsc2)c(C)c1	-5.8	62.1*	-0.2	-24.1	10.9	-2.9
CCCCCCCCCn1c2c(c(=N)c3c1CCC3)CCC2	10.1	50.9*	0.4	-52.8	-20.2	-5.6
COC(=O)[C@H](Cc1ccccc1)NS(=O)(=O)c1ccc(F)cc1Br	2.4	·	-0.1	3.7	2.5	·
Cc1ccc(-c2csc(N3CCN(CCCn4c(-c5ccncc5)nc5ccccc54)CC3)n2)cc1	13.6	·	1.2	10.9	45.9	-7.7
O=C(Nc1cccc(NC(=O)c2ccc(-c3cccc(Br)c3)o2)c1)c1ccco1	31.2	-198.3	-0.2	·	59.6*	-4.0
CCc1ccc([C@@H]2CC=C(C(=O)O)[C@H](c3ccc(C(C)(C)C)cc3)N2S(=O)(=O)c2ccc(C)cc2)cc1	54.3*	·	-0.1	7.9	-26.7	-5.0
CC12CCC3C(CCC4CC(O)CCC43C)C1CC(O)C2 (centres undefined)	0.8	·	-0.4	8.3	49.8*	·
O=C(COC(=O)c1ccc(F)cc1Cl)NC1CCCCCCC1	14.0	·	0.0	-6.7	-3.3	-2.9
COc1cc(/C=C2\SC(=S)NC2=O)ccc1OS(=O)(=O)c1ccccc1	·	61.7*	·	·	·	-5.8
COc1ccccc1C(C[N+](=O)[O-])c1c(N)n(C)c(=O)n(C)c1=O (centres undefined)	-6.2	-11.2	0.4	52.5*	-0.9	-6.4
O=C(c1ccc2c(c1)OCO2)N1CCC2(CC1)Oc1ccc(F)cc1C(=O)C21CC(c2ccc(Cl)cc2)=NO1 (centres undefined)	31.0	-65.9	-0.2	4.1	0.5	-2.2
O=C(CCNS(=O)(=O)c1ccc(Br)cc1)NCC(c1cccs1)N1CCOCC1 (centres undefined)	-9.1	·	0.1	19.3	5.4	·
Oc1ccccc1N=Nc1ccccc1O	8.3	67.9*	1.1	·	26.7	·
CC(C)n1c(O)c(N=NC(=O)CNC(=O)CCc2ccccc2)c2ccccc21	-0.5	66.4*	-0.1	4.4	-3.1	0.1
O=C(COC(=O)c1ccc([N+](=O)[O-])o1)NCCc1ccccc1	0.1	·	-0.1	-16.6	9.0	1.4
Cn1c2ccccc2c(=O)c2ccc(NCc3ccc4c(c3)OCO4)cc21	-12.6	·	0.1	-3.4	71.4*	·
O=C(Nc1ccc(Cl)c(Cl)c1)OCCNC(=O)c1cccc(Cl)c1	27.3	65.1*	1.8	-6.7	-26.7	-3.8
COc1cc(C(=O)NCC(c2cccs2)N2CCOCC2)ccc1OCc1ccccc1 (centres undefined)	0.2	·	-0.1	2.2	3.8	·
COc1cccc2cc(-c3cc(=O)oc4ccc(OCC(C)=O)cc34)oc12	22.9	·	-0.8	·	62.8*	-1.2
COC(=O)CCCn1cc(CN2CC(N3CCN(C4CCN(C)CC4)CC3)CS2(=O)=O)nn1 (centres undefined)	-9.4	·	-0.1	·	·	·
COc1cc2c(cc1OC)C(c1ccc(Br)cc1)NC(=O)C2 (centres undefined)	-1.0	·	-0.1	-11.4	5.9	-0.2
SMILES	FAS TE block	Calpain2 inh	aDG glyco act	TAG inh	H9c2 protect	beta cell repl
COC(=O)c1cccc(NC(=O)C(C)N2C(=O)c3ccccc3C2=O)c1 (centres undefined)	-3.7	25.8	-0.1	·	3.5	0.7
Cc1cc(C(=O)N/N=C\c2cc(C(C)(C)C)ccc2O)n[nH]1	5.0	·	1.6	13.0	61.5*	-7.3
CCOC(=O)c1c(C)[nH]c(O)c1C=Nc1ccc(C(F)(F)F)cc1	-6.1	-54.9	-0.2	3.3	15.7	-3.4
CCC1CN(C(=O)N2CCC(C(=O)NCc3cccc(OC)c3OC)CC2)c2cc(C)ccc2O1 (centres undefined)	0.0	·	0.1	·	3.5	-1.7
CCCCn1nc(NC(=O)c2cccs2)c2cc3ccccc3nc21	23.5	3.4	0.7	·	55.7*	-3.6
CCCN(CCC)S(=O)(=O)c1ccc(C(=O)Nc2nnc(-c3cc(OC)cc(OC)c3)o2)cc1	8.7	-139.8	5.5*	9.2	53.8*	-3.6
CCN1CCN(c2ccc(NC(=O)COc3ccccc3Cl)cc2)CC1	-2.5	0.8	0.0	20.8	0.7	-0.2
COc1ccc(CNC(=O)c2c(C)oc3c2C(=O)c2ccccc2C3=O)cc1	27.3	-7.7	0.7	101.0*	-13.3	-6.3
COc1ccc2nc(/N=C(\N)NC(=O)C(C)(C)C)nc(C)c2c1	-107.5	-112.7	0.0	25.6	19.9	-2.4
O=C(CN1C(=O)c2ccccc2C1=O)N1CCOCC1	-7.2	-10.4	-0.2	-13.1	-3.5	-0.1
O=C(O)c1cccc(-n2sc3ccccc3c2=O)c1	-11.8	·	0.1	-12.3	78.3*	-3.4
COc1ccc(S(=O)(=O)N2CCC(C(=O)N[C@@H](C)C(=O)NCc3ccco3)CC2)cc1	-9.2	·	-0.3	4.3	-0.9	·
Cc1ccccc1-n1cnc2cc(NCc3cccs3)ccc21	9.7	10.4	0.2	·	0.6	2.1
CCOC(=O)C1=CCN(S(=O)(=O)c2ccccc2Cl)C1c1ccc(C)cc1 (centres undefined)	36.0	·	-0.3	·	-2.2	·
CN(C)c1ccc(C(C(=O)NCc2ccccc2)N(Cc2cccnc2)C(=O)c2snc(C(N)=O)c2N)cc1 (centres undefined)	3.1	·	-0.2	·	61.3*	0.0
Cc1nc2ccc(NC(=O)c3ccccc3)cc2c(=O)n1Cc1ccc(F)cc1	11.2	·	0.6	6.4	19.5	·
Cc1cc(C)cc(Oc2nc(-c3ccccc3)cc(C)c2S(C)(=O)=O)c1	24.8	50.3*	0.2	-8.9	-14.2	-4.1
CCOC(=O)N1CCN(CC(=O)Nc2ccc([N+](=O)[O-])cc2C(=O)Nc2ccccc2F)CC1	37.0	36.6	-0.7	12.5	41.9	-0.6
O=C1CCN(S(=O)(=O)c2ccc(Cl)cc2)CCN1	-3.1	2.3	0.0	11.2	9.0	0.8
CCOC(=O)c1sc(NC(=S)NC(=O)c2ccco2)nc1C	-10.6	41.8	-0.3	·	-4.2	-1.9
CCOc1ccccc1N(C(=O)c1snc(C(N)=O)c1N)C(C(=O)NCc1ccccc1)c1ccc(O)cc1 (centres undefined)	0.6	·	0.0	·	2.3	-0.5
